Assay outcomes (PubChem)
KDM5B inhibitor: inhibitors of human KDM5B histone demethylase; Q9UGL1; 220,000 tested, 2.6% active; KDM5B demethylase, FDH-coupled NADH fluorescence (FDH is formaldehyde dehydrogenase); Potency, µM (highest dose often 57.7 µM), usual class: inhibitors; active = well fitted inhibition curve with a large enough effect; also: 0% is about no effect; nearly all actives have a fitted effect of over 70% in size
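Coupled FDH/NAD⁺ fluorescence readout. KDM5BΔAP 200 nM final; compound titration, 10 min RT preincubation; substrate mix 12.5 µM H3K4me3, 25 µM 2-OG, 50 µM Fe(II), 100 µM ascorbate, 0.25 mM NAD⁺, 0.25 U/mL FDH; ΔRFU over 30 min.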
* marks the source's active call; other numbers are inactive results. The sample as a whole holds a higher share of hits than the screen did. Potency is read from the fitted curve at half-maximal effect.

For COc1ccc(OC2CN(Cc3cccnc3)C2)cc1 the results were KDM5B inhibitor inactive.
Screening COc1ccccc1-c1cc(C(=O)N2CCCC2)nn2cccc12 returned KDM5B inhibitor inactive.
For O=C(CCc1conc1-c1cccc(F)c1)NCC1CC1 the results were KDM5B inhibitor inactive.
Cn1c(=O)c2c(nc(SCCCO)n2Cc2cccc3ccccc23)n(C)c1=O was read as KDM5B inhibitor inactive.
Cc1cc(CN2CCC(N3Cc4ccccc4C3=O)CC2)on1 was read as KDM5B inhibitor inactive.
For O=C(CSc1nccn1C1CCCC1)Nc1cccc(F)c1 the results were KDM5B inhibitor inactive.
Screening COc1ccc(-n2c(=O)c3c(n2Cc2ccccc2)CN(CCCc2ccccc2)CC3)cc1 returned KDM5B inhibitor inactive.
For Cc1ccc(CC(=O)NC2CCN(c3nnc4cccc(C)n34)CC2)cc1 the results were KDM5B inhibitor 32µM*.
For O=c1c2c3c(nn2ccn1Cc1ccc(F)cc1F)CCCC3 the results were KDM5B inhibitor inactive.
`CC1CCN(C(=O)c2ccc(NC(=O)c3nsc4ccccc34)cc2)CC1` gave KDM5B inhibitor inactive.
Screening O=C(N1CCN(c2ccccn2)CC1)C1(c2ccc(Cl)cc2)CCOCC1 returned KDM5B inhibitor 79µM*.
`COc1cccc(Nc2cc3c(cn2)NCCN(Cc2ccccc2)C3)c1` gave KDM5B inhibitor 40µM*.
`Cc1ccc(Cl)c(C(=O)N2CCC(=O)N(CC3CC3)C(C(C)C)C2)c1` (centres undefined) gave KDM5B inhibitor inactive.
`COc1ccc(-n2c(=O)c3c(n2Cc2ccccc2)CN(Cc2ccc(F)cc2)CC3)cc1` gave KDM5B inhibitor inactive.
Screening O=C(NC1CCCCC1)N[C@H]1CCN2C(=O)c3cc(-c4ccsc4)ccc3NC(=O)[C@H]12 returned KDM5B inhibitor inactive.
COCCCNC(=O)C1CC(=O)N(c2n[nH]c3cccc(F)c23)C1 (centres undefined) was read as KDM5B inhibitor inactive.
For Cc1cc(CN(C)Cc2cn(-c3cccc(F)c3)nc2-c2ccc(C)o2)n[nH]1 the results were KDM5B inhibitor 25µM*.
`COc1cccc(CCC(=O)N2CCC(Cc3nc(-c4ccc(F)cc4)no3)CC2)c1` gave KDM5B inhibitor inactive.
For COc1cccc(Nc2ncc3c(n2)C(C)(C(=O)NCCc2ccccn2)CC3)c1 (centres undefined) the results were KDM5B inhibitor inactive.
`COC1CCC(C(=O)N2CCCn3nc(C)c(-c4ccccc4C(C)C)c32)CC1` (centres undefined) gave KDM5B inhibitor inactive.
Screening Cc1cccc(-n2c(SCC(=O)N3CCCC3=O)nc3ccccc3c2=O)n1 returned KDM5B inhibitor inactive.
Screening COc1ncccc1-c1cnc2[nH]cc(CC(=O)NCc3ccco3)c2c1 returned KDM5B inhibitor 35µM*.
For Cc1cc(C)c2nc(N3CCC(C(=O)NCc4ccccc4C)CC3)sc2c1 the results were KDM5B inhibitor inactive.
For Cc1ccc(C(=O)N2CCc3nc(-c4cn[nH]c4)[nH]c3C2)cc1N1CCNC1=O the results were KDM5B inhibitor inactive.
CC(=O)N(C)c1ccc(NC(=O)C(c2ccccc2)c2ccccc2)cc1 was read as KDM5B inhibitor inactive.
`CCC(Sc1ncnc2sc3c(c12)CCCC3)C(=O)OC(C)C` (centres undefined) gave KDM5B inhibitor inactive.
Screening CCC(CC)C(=O)N1CCCC(c2noc(COC)n2)C1 (centres undefined) returned KDM5B inhibitor inactive.
`O=C(NCc1ccc2c(c1)OCO2)c1nc(-c2ccc(Cl)cc2Cl)c2ccccn12` gave KDM5B inhibitor 20µM*.
Screening COc1ccccc1CC(=O)N1CCCc2ncc(C(=O)N3CCC(OC)CC3)cc21 returned KDM5B inhibitor inactive.
`Fc1ccc(-c2noc([C@@H]3CCCN3Cc3ccc(Cl)cc3)n2)nc1` gave KDM5B inhibitor inactive.
Screening CCS(=O)(=O)c1c(S(=O)(=O)CC)c2cc(C(C)(C)C)ccn2c1C(=O)c1ccc(F)cc1 returned KDM5B inhibitor inactive.
Cc1nc(C)c(C(=O)N2CCC3(CC2)CN(c2ncccn2)CC3CO)s1 (centres undefined) was read as KDM5B inhibitor 25µM*.
`O=C(Cc1ccccc1)Nc1ccc(C(=O)Nc2ccc(O)cc2)cc1` gave KDM5B inhibitor inactive.
For Cc1ccc(-c2nn(-c3ccccn3)c(=O)c3ccccc23)cc1C the results were KDM5B inhibitor inactive.
For CC(C)CCOc1ccc(/C(CCC/C(=N\O)c2ccc(OCCC(C)C)cc2)=N/O)cc1 the results were KDM5B inhibitor inactive.
Screening CCn1nccc1C(=O)N1CCC(N2C(=O)[C@H](OC)[C@@H]2c2ccncc2)CC1 returned KDM5B inhibitor inactive.
`CCCCN(CC)C(=O)c1nn(-c2ccc(OC)cc2)c(=O)c2c1c1ccccc1n2C` gave KDM5B inhibitor inactive.
`COc1ccc(-c2ccc3nnc(CNC(=O)C(C)Oc4ccccc4)n3n2)cc1` (centres undefined) gave KDM5B inhibitor 32µM*.
COc1ccc(C(CC(=O)NCc2cccnc2)c2ccccc2)cc1 (centres undefined) was read as KDM5B inhibitor inactive.
`O=C1CCN(C(=O)[C@@H]2CCCN2Cc2cccc(OC(F)(F)F)c2)CCCCCCN1` gave KDM5B inhibitor inactive.
O=C(c1cccc2[nH]ccc12)N1CCC2(CC1)N(Cc1cccc(F)c1)C(=O)CS2=O (centres undefined) was read as KDM5B inhibitor 18µM*.
CCCSc1nnc(NC(=O)Cc2coc3cc(C)ccc23)s1 was read as KDM5B inhibitor inactive.
CCN1CCN(C(c2cccs2)C(C)NC(=S)Nc2cccc(C)c2C)CC1 (centres undefined) was read as KDM5B inhibitor inactive.
COc1ccccc1-c1cnc(NC(=O)C2CCOCC2)c2c1CCO2 was read as KDM5B inhibitor inactive.
`Cc1cccc(C(=O)NC2(C(F)(F)F)C(=O)Nc3c2c(=O)[nH]c(=O)n3Cc2cccnc2)c1` (centres undefined) gave KDM5B inhibitor inactive.
For CCc1ccc(NC(=O)Nc2ccccc2SCc2cc(=O)n3cc(C)ccc3n2)cc1 the results were KDM5B inhibitor inactive.
Screening Fc1ccc(COc2ccc(-n3cnnn3)cc2)c(Cl)c1 returned KDM5B inhibitor inactive.
`O=C(CCC(F)(F)F)N1CCC(Oc2cnc3c(ccn3-c3cncnc3)c2)CC1` gave KDM5B inhibitor inactive.
CN1CC(=O)N(C2CCNCC2)Cc2c1ncnc2N1CCCCC1 was read as KDM5B inhibitor inactive.
